Reference: PubChem BioAssay (NCI)
This is part of a sample that, as a whole, favours compounds with a hit. Of some 79,000 tested, about 15% had one in any assay. Unmarked numbers belong to inactive results. Active and inactive are the calls of the source. No stated cut-off is given here; in the data, active means growth inhibition above about 70%; inactive means the rest.

Legend:
[1] = NCI Yeast Anticancer Drug Screen. Data for the rad50 strain (AID 155);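 further: 0% = growth of vehicle-only cultures of the same strain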; conditions: S. cerevisiae rad50 strain growth inhibition; at 50.0 µM; hits give high values
In short: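 Readout: growth inhibition relative to vehicle-treated cultures. Compound exposure was carried out in a genetically defined yeast strain deficient in DNA damage repair.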

[2] = NCI Yeast Anticancer Drug Screen. Data for the mec2-1 strain (AID 157); conditions: S. cerevisiae mec2-1 strain, at 50.0 µM, hits give high values
In short: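 Readout is yeast growth inhibition, normalised to vehicle-treated controls, in the mec2-1 strain exposed to compound.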

[3] = NCI Yeast Anticancer Drug Screen. Data for the sgs1 mgt1 strain (AID 161);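 further: 0% = growth of cultures given vehicle only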; conditions: S. cerevisiae sgs1 mgt1 strain, at 50.0 µM, hits give high values
In short: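 Compounds are added to genetically altered yeast, and growth is compared with cultures given vehicle alone to give percent inhibition.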

[4] = NCI Yeast Anticancer Drug Screen. Data for the cln2 rad14 strain (AID 165);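 further: 0% = growth equal to vehicle treated cultures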; conditions: S. cerevisiae cln2 rad14 strain, at 50.0 µM, hits give high values
In short: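 Relative to vehicle controls, growth inhibition of compound-treated cln2 rad14 yeast was recorded.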

[5] = NCI Yeast Anticancer Drug Screen. Data for the bub3 strain (AID 167); conditions: S. cerevisiae bub3 mutant strain, at 50.0 µM, hits give high values
In short: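 Readout: yeast growth inhibition, expressed relative to vehicle-only wells. The test organism is a mutant strain from a panel with lesions in DNA repair or checkpoint genes.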

[6] = NCI Yeast Anticancer Drug Screen. Data for the mlh1 rad18 strain (AID 175); conditions: S. cerevisiae mlh1 rad18 strain growth inhibition; at 50.0 µM; hits give high values
In short: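 Test agents were incubated with a yeast strain of defined genotype (DNA damage repair defect). Inhibition of growth was derived by comparison with vehicle-exposed cultures.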

| Structure (SMILES) | growth inhibition [1] | growth inhibition [2] | growth inhibition [3] | growth inhibition [4] | growth inhibition [5] | growth inhibition [6] |
| --- | --- | --- | --- | --- | --- | --- |
| C[n+]1c(/C=C/C=C/c2ccccc2)oc2ccccc21 | -38.3% | -2.25% | -22.6% | -11.2% | 5.8% | 9.7% |
| CC(C)(N)C(=O)N[C@@H]1C(=O)N2[C@@H]1SC(C)(C)[C@@H]2C(=O)O | 8.4% | 3.55% | -19.2% | -0.95% | 5.9% | 4% |
| CC1c2nc(N)nc(N)c2CN1C(=O)c1ccccc1 (stereo unspecified) | 3.25% | -5.7% | -18.9% | -13.6% | -8.85% | -0.85% |
| CCC(C)C1(C)OC1C(=O)OC (stereo unspecified) | -2.7% | -31.6% | -42.4% | 22.1% | -41% | 4.55% |
| Cc1ccc2nc(C)cn2c1 | -0.05% | 7.7% | -1.15% | 14.3% | 10.7% | 2.3% |
| C=C1C2CCC3(CCC4C5(C)CCCC4(CN(C(C)=O)C5)C3C2)C1O (stereo unspecified) | 11.2% | -5.1% | 10.3% | 1.4% | 6.25% | 8.95% |
| C=CCN(CC=C)CCNc1cc(C)nc(Nc2nc3ccc(Cl)cc3[nH]2)n1 | 90.6% (active) | 50.4% | 93.2% (active) | 82% (active) | 24.9% | 91.5% (active) |
| N#CC(c1ccccc1)c1ccccn1 (stereo unspecified) | 5.9% | 8.35% | 8.75% | -9.2% | 5.5% | 2.75% |
| Cc1cc([N+](=O)[O-])ccc1NC(=O)C(=O)C(C(=O)c1ccccc1-c1ccccc1)C1OC(=O)c2ccccc21 (stereo unspecified) | 12% | 12.4% | -5.4% | -52% | 6.8% | 41.5% |
| O=C(Nc1ccc(Cl)cc1)c1cccnc1 | 10.1% | -10.7% | 32.8% | -8.5% | 34.4% | 15.6% |
| Cc1[nH]c(=O)nc2nc3ccc(Cl)cc3c(NCCNCCO)c12 | -37.5% | -42.4% | 24.1% | 3.5% | -0.9% | -43.6% |
| Cc1nc([N+](=O)[O-])cn1/C=C/Cn1cc([N+](=O)[O-])nc1C | -3.25% | -18.9% | 5% | 6.65% | -25.7% | 4.8% |
| CC(=O)CC(=O)CCCCCCCCCCCC(=O)CC(C)=O | -5.15% | -15.4% | -5.45% | -0.1% | 13.5% | 10.4% |
| Cc1ccc(S(=O)(=O)N2CCC2c2ccccc2)cc1 (stereo unspecified) | 4.55% | -3.8% | -17.9% | -3.85% | -17.9% | -24.9% |
| O=C1NC(Cc2ccccc2)C(=O)N2CCCC12 (stereo unspecified) | 2.55% | -6.75% | -12.2% | -18.1% | -1.15% | 3.35% |
| N#CCCN(c1ccc(C=Nc2ccc(C(=O)O)cc2)cc1)S(=O)(=O)c1ccccc1 | -0.1% | -29.6% | 7.4% | 5.75% | 19.9% | -11.1% |
| O=S(=O)(CC(Br)c1ccccc1)c1ccccc1 (stereo unspecified) | 44.7% | 6.15% | 5.05% | -4.3% | 60.5% | 45% |
| COC(=O)Nc1cccc(OC(=O)Nc2cccc(Cl)c2)c1 | 10.3% | 25.2% | 26.6% | -2.85% | 31.4% | 1.4% |
| O=c1[nH]c(Br)nc2c(Br)c[nH]c12 | -17.1% | -0.15% | -18.4% | -12.8% | -22.2% | -18.9% |
| COc1ccc2cc3n(cc-2c1=O)CCc1cc2c(cc1-3)OCO2 | -8.65% | -3.1% | 5.65% | -14.4% | -6.65% | 1.45% |
| CC1(CC2(C)SCCCS2)SCCCS1 | -1.1% | -7.55% | 10.7% | -2.35% | -5.8% | 7.8% |

| Structure (SMILES) | growth inhibition [1] | growth inhibition [2] | growth inhibition [3] | growth inhibition [4] | growth inhibition [5] | growth inhibition [6] |
| --- | --- | --- | --- | --- | --- | --- |
| CCOC(=O)C(NC(=O)CC(C)C)(N1CCN(c2cc3c(cc2F)c(=O)c(C(=O)O)cn3C2CC2)CC1)C(F)(F)F (stereo unspecified) | -5.8% | -26.3% | -0.2% | 12.5% | -24.9% | -17.9% |
| CC(C)NC(=O)N(C(=O)C(F)(F)F)C(C)C | -0.95% | 7.45% | -4.6% | -41% | 2.1% | 7.5% |
| OC(CCNC12CC3CC(CC(C3)C1)C2)c1ccccc1 (stereo unspecified) | 29.8% | 22.4% | 59.2% | 50.5% | 33.4% | 53.6% |
| O=C(Nc1ccc(Cl)cc1)Nc1nnc2nc(CC(=O)c3ccc4ccccc4c3)c(=O)[nH]n12 | 12.9% | 9.45% | 2.2% | -16.3% | 21.8% | 1.3% |
| NC1=Nc2cc(Cl)ccc2Sc2nc3ccccc3n21 | -18.4% | -65.4% | -17.6% | 0.55% | 10.9% | -2.8% |
| Cc1ccc(Br)cc1C(=O)O | 20.8% | 2.25% | 15.2% | 13.8% | -6.1% | 15.4% |
| OCC1OC(O)CC1O (stereo unspecified) | -15.2% | -10.5% | -3.9% | 9.05% | -5.75% | -0.05% |
| Oc1ccc(O)c(-n2cccn2)c1-n1cccn1 | -0.85% | -4.55% | -1.6% | 6.3% | 0% | -2.75% |
| O=[N+]([O-])c1ccc(N=NNc2ccc(N=Nc3ccccc3)cc2)cc1 | 12.1% | -18.8% | -1% | 6.7% | 0.1% | 4.6% |
| CN1CN(c2ccccc2)C2(CCN(c3nc4ccccc4s3)CC2)C1=O | -29.7% | -6.1% | -22.8% | -18.4% | 3.2% | -17.1% |
| CC1CCC(=O)N1C (stereo unspecified) | -19.1% | -1.35% | -16.1% | -21.6% | -0.45% | -9.5% |
| NC(CCC(F)(F)F)C(=O)O (stereo unspecified) | -4.1% | -7.95% | 7.2% | 18.6% | 17.5% | 6.65% |
| O=c1nc(Oc2ccccc2)nc2ncccn12 | 47% | 26.1% | 40.5% | 20.2% | 50.6% | 65% |
| C=CCOC(=O)C(C)OC(=O)OCC (stereo unspecified) | 9.2% | 10.7% | 6.85% | 8.1% | -2.1% | 7.15% |
| CCOC(=O)c1ccc(NC(=S)N2CCOCC2)cc1 | 13.1% | 6.8% | 14.8% | 8.7% | 2.55% | -2.8% |
| S=C(Nc1ccccc1)c1ccccc1 | -23.2% | -16.5% | -5.25% | -29.3% | -5.1% | 16.1% |
| CC(=O)Nc1ccc(Br)cc1C | 25.1% | 1.95% | 2.25% | -10.9% | -2.4% | 30.6% |
| CCCCCC/C=C\CCCCCCCCCc1cccc(OC)c1O | 18.4% | 6.65% | -4.3% | 14.5% | 7.8% | 11.7% |
| O=c1oc2c(ccc3ccccc32)c(O)c1-c1cccc2ccccc12 | 99.2% (active) | 99.5% (active) | 99.5% (active) | 99% (active) | 97.7% (active) | 99.3% (active) |
| N#CCCN(CCC#N)c1ccc(CC2C(=O)N(c3cccc(S(=O)(=O)O)c3)N=C2C(=O)O)cc1 (stereo unspecified) | -19.4% | -26.8% | -23.1% | 6.65% | -15.9% | -32.1% |
